This note sets out measurements from PubChem BioAssay (NCI).

This is part of a sample that, as a whole, favours compounds with a hit. Of some 83,000 tested, about 20% had one in any assay.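 Activity criterion: percent growth below 10, measured after cells in 96-well plates were exposed to a single compound concentration for 48 hours.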 Unmarked numbers belong to inactive results. Calls of active or inactive are those of the source.

Among the test systems are HCT-15 colon; HT29 colon; SNB-75 CNS; SNB-19 CNS; U251 CNS; PC-3 prostate; SK-MEL-5 melanoma; UACC-62 melanoma; LOX IMVI melanoma; SK-MEL-28 melanoma; SN12C renal; UO-31 renal; TK-10 renal; ACHN renal; CAKI-1 renal; A498 renal; CCRF-CEM leukemia; MOLT-4 leukemia; SK-MEL-2 melanoma; EKVX NSCLC.
Common to all, as to test: NCI-60 one-dose screen, 48 h (100 = growth as untreated, 0 = no growth, -100 = all killed)
Common to all, as to settings: 10 µM unless noted

As to `Cc1ccc(S(=O)(=O)n2cc(-c3csc(-c4cn(C)c5ncccc45)n3)c3ccccc32)cc1`, the growth in the assay on HCT-15 colon is 35.8%; in the assay on HT29 colon it was 19.3%; with SNB-75 CNS, 45.8%; with SNB-19 CNS, 85%; with U251 CNS, 51.9%; in the assay with PC-3 prostate it was 44.8%. For the same molecule, the growth with SK-MEL-5 melanoma is 39.4%; with UACC-62 melanoma, 58.1%; in the assay on LOX IMVI melanoma it was 51.2%; with SK-MEL-28 melanoma, 58.8%; with SN12C renal, 77.6%; with UO-31 renal, 57.3%. The growth was 91.3% in the assay on TK-10 renal; 53% with ACHN renal; 48.1% with CAKI-1 renal; 52.2% in the assay on A498 renal; 37.4% in the assay on CCRF-CEM leukemia; 49.3% in the assay on MOLT-4 leukemia.

On to `Nc1ccc(N2CCOCC2)cc1`, for which the growth was 103% in the assay on HCT-15 colon; 109% in the assay with HT29 colon; 91.9% in the assay with SNB-75 CNS; 91.1% in the assay with SNB-19 CNS; 98% in the assay on U251 CNS; 101% with PC-3 prostate. The growth in the assay on SK-MEL-5 melanoma was 92.7%; in the assay on UACC-62 melanoma, 86.6%; in the assay with LOX IMVI melanoma, 104%; with SK-MEL-28 melanoma, 118%; with SK-MEL-2 melanoma it was 91.8%; in the assay with SN12C renal, 94%. Further, the growth in the assay on UO-31 renal was 73.5%; with TK-10 renal, 91.8%; in the assay with ACHN renal it was 86.8%; with A498 renal, 103%; in the assay with CCRF-CEM leukemia, 124%; in the assay on MOLT-4 leukemia, 118%.

On to `Cc1ccc(Nc2nc(N)nc(Nc3ccc4ccccc4c3)n2)cc1`, for which the growth was 29.3% with HCT-15 colon; 11.2% in the assay on HT29 colon; 25% in the assay on SNB-75 CNS; 61.7% in the assay with SNB-19 CNS; 17.7% in the assay on U251 CNS; 32.7% in the assay with PC-3 prostate. The growth with SK-MEL-5 melanoma was 47.7%; in the assay with UACC-62 melanoma it was 18.4%; with SK-MEL-28 melanoma, 62%; with SK-MEL-2 melanoma, 50.6%; with EKVX NSCLC, 72.1%; in the assay on SN12C renal it was 40.3%. The growth in the assay on UO-31 renal is 46.4%; in the assay on TK-10 renal, 69%; in the assay on ACHN renal, 46.6%; with CAKI-1 renal it was 30.3%; in the assay with A498 renal, 17.6%; with CCRF-CEM leukemia, 27.8%. Also, the growth with MOLT-4 leukemia is 47.9%.

As for `COc1ccc(C2Nc3ccccc3-n3cccc32)cc1` (stereo not given), the growth was 92.9% in the assay with HCT-15 colon; 108% with HT29 colon; 105% in the assay with SNB-75 CNS; 97.8% in the assay on SNB-19 CNS; 98% in the assay with U251 CNS; 71.7% in the assay on PC-3 prostate. Further, the growth with SK-MEL-5 melanoma was 93.1%; with UACC-62 melanoma it was 81.9%; with LOX IMVI melanoma, 97.3%; in the assay with SK-MEL-28 melanoma it was 106%; in the assay with SK-MEL-2 melanoma, 92.7%; in the assay with SN12C renal it was 97.4%. For the same molecule, the growth with UO-31 renal is 58.3%; with TK-10 renal, 100%; in the assay on ACHN renal it was 88%; in the assay on CAKI-1 renal, 89%; in the assay on A498 renal, 93.2%; with CCRF-CEM leukemia, 104%. Also, the growth with MOLT-4 leukemia is 120%.

As to `O=C(CCN1CCOCC1)Nc1ccc(Cn2nnc3c2C(=O)c2nnn(Cc4ccc(NC(=O)CCN5CCOCC5)cc4)c2C3=O)cc1`, the growth in the assay with HCT-15 colon was 93.6%; in the assay with HT29 colon, 1.57% (active); in the assay with SNB-75 CNS, -86.7% (active); with SNB-19 CNS, 27.1%; with U251 CNS it was -58.7% (active); in the assay on PC-3 prostate, 17.7%. In addition, the growth was -72.9% (active) in the assay on SK-MEL-5 melanoma; -17.3% (active) in the assay with UACC-62 melanoma; -21.9% (active) with LOX IMVI melanoma; 31.7% with SK-MEL-28 melanoma; -40.7% (active) in the assay with SN12C renal; 108% with UO-31 renal. In addition, the growth in the assay on TK-10 renal is 123%; with ACHN renal, 96.6%; with CAKI-1 renal, 90.6%; in the assay on A498 renal, 71.8%; in the assay on CCRF-CEM leukemia it was -15.4% (active).

For the molecule `COc1ccc2nc3cc(Cl)ccc3c(N3CCN(c4nccc(NCc5ccccc5)n4)CC3)c2c1`, the growth in the assay on HCT-15 colon is 47.5%; with HT29 colon it was 52.7%; with SNB-75 CNS, 69.2%; in the assay on SNB-19 CNS, 96%; in the assay with U251 CNS, 69%; in the assay with PC-3 prostate, 78.7%. In addition, the growth with SK-MEL-5 melanoma was 84%; in the assay with UACC-62 melanoma, 85.2%; in the assay on LOX IMVI melanoma, 31.3%; with SK-MEL-28 melanoma, 80.7%; with SN12C renal, 76%; in the assay on UO-31 renal, 45.9%. The growth was 62.6% in the assay with TK-10 renal; 68.5% in the assay with ACHN renal; 62.2% with CAKI-1 renal; 28.8% in the assay with A498 renal; 0.798% (active) with CCRF-CEM leukemia; 5.21% (active) in the assay on MOLT-4 leukemia.

Regarding `Cn1cc(-c2nc(-c3c[nH]c4ccccc34)cs2)c2cccnc21`, the growth in the assay with HCT-15 colon is 30%; in the assay with HT29 colon it was 7.8% (active); in the assay with SNB-75 CNS, -6.18% (active); in the assay with SNB-19 CNS it was 51.6%; with U251 CNS, 26.6%; in the assay with PC-3 prostate, 32.5%. Moreover, the growth in the assay with SK-MEL-5 melanoma was 21.6%; with UACC-62 melanoma it was 51.4%; with LOX IMVI melanoma it was 39.4%; in the assay with SK-MEL-28 melanoma it was 52.4%; with SN12C renal, 52.7%; with UO-31 renal it was 43.8%. Besides, the growth with TK-10 renal is 44%; with ACHN renal it was 56.8%; in the assay on CAKI-1 renal, 29.7%; in the assay on A498 renal, -0.249% (active); in the assay with CCRF-CEM leukemia it was 7.02% (active); with MOLT-4 leukemia, 19.9%.

With `COc1cc(-c2cnc3nonc3n2)c(OC)c2c1OCO2`, the growth with HCT-15 colon is 87.5%; in the assay with HT29 colon it was 104%; in the assay with SNB-75 CNS it was 95.7%; with SNB-19 CNS, 108%; with U251 CNS it was 93.5%; in the assay on PC-3 prostate, 76.2%. Moreover, the growth is 96.2% in the assay on SK-MEL-5 melanoma; 106% in the assay on UACC-62 melanoma; 111% in the assay on SK-MEL-28 melanoma; 98.1% with SK-MEL-2 melanoma; 100% in the assay on SN12C renal; 85.5% in the assay on UO-31 renal. For the same molecule, the growth was 107% in the assay on TK-10 renal; 91.6% in the assay on ACHN renal; 99.1% with CAKI-1 renal; 88.3% in the assay on A498 renal; 85.3% with CCRF-CEM leukemia; 83.9% in the assay on MOLT-4 leukemia.
